Compound activity: PubChem BioAssay, National Center for Advancing Translational Sciences (NCATS)
The list is not random: actives were taken first. Their share in the collection is about 18%.
TDP1 cell noCPT: qHTS for Inhibitors of human tyrosyl-DNA phosphodiesterase 1 (TDP1): qHTS in cells in absence of CPT; DT40 Tdp1-/- hTDP1 cells, no CPT, ATP luminescence, 48 h; Potency, µM (series often up to 46.2 µM), for the others: at the highest dose activity change, negative = growth inhibition, hits mostly inhibitors; actives 15% (n = 420,000); AID 686978, 2013; note: potency is the fitted concentration of half-maximal effect; nearly all actives have a fitted effect of over 55% in size
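Growth of hTDP1-complemented DT40 Tdp1-knockout cells is measured by ATP luminescence after at least 48 hr compound exposure at 37 °C, with DMSO substituting for the 20 nM CPT used in the parallel screen.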
TDP1 cell CPT: qHTS for Inhibitors of human tyrosyl-DNA phosphodiesterase 1 (TDP1): qHTS in cells in presence of CPT. chicken DT40 Tdp1-/-;hTDP1 cells + 20 nM CPT, ATP luminescence, 48 h. Potency, µM (doses to about 46.2 µM), for inactives: top-dose activity change, negative = growth inhibition, actives largely listed as inhibitors. actives 12% (n = 420,000). AID 686979, 2013; note: potency is the fitted concentration of half-maximal effect; nearly all actives have a fitted effect of over 55% in size
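Cell growth measured by CellTiter-Glo luminescence after a minimum 48 h, 37 C compound exposure with 20 nM CPT in Tdp1-knockout DT40 cells stably expressing hTDP1, seeded 400/well; qHTS titration format.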
CtBP-E1A inh: qHTS Assay for Inhibitors of the CtBP/E1A Interaction. CtBP / adenovirus E1A interaction (AlphaScreen). AlphaScreen GST-E1A/His-CtBP binding, 1536-well; hits give low values. activity change, % (concentration not given with the values). actives 0.49% (n = 340,000); in the data active = activity change below about -65%; inconclusive = mostly about -30% to -63%
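In 5 uL wells, 23 nL compound meets equimolar GST-E1A and His-CtBP (5X stock 125 nM each) for 2 h, 37 °C. Beads (5X, 50 ug/mL) then 1 h, 37 °C, dark.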
TDP1 inh: qHTS Assay for Inhibitors of Tyrosyl-DNA Phosphodiesterase (TDP1); Potency, µM (doses to about 130 µM), inactives show at the top dose activity change, negative = inhibition, hits mostly inhibitors; recombinant TDP1, AlphaScreen DNA substrate cleavage; actives 0.28% (n = 350,000); note: potency is the fitted concentration of half-maximal effect; nearly all actives have a fitted effect of over 40% in size
Target sequence (Q9NUW8 whole entry, looked up): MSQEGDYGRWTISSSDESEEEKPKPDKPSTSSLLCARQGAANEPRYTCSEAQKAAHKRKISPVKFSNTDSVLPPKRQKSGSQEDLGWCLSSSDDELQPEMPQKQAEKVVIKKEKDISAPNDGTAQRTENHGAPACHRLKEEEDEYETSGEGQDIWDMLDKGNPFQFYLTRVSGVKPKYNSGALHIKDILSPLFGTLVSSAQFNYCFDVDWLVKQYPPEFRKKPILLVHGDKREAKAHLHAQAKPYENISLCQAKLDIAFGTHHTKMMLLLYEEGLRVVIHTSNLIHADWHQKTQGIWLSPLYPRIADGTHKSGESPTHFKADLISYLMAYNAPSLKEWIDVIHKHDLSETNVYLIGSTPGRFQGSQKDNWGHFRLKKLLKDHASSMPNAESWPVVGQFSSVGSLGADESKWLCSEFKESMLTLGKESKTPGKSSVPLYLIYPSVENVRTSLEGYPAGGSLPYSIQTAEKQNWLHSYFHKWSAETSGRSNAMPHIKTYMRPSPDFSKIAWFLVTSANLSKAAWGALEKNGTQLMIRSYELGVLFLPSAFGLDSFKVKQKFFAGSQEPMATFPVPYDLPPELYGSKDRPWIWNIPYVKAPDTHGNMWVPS
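Recombinant human Tdp1 (E. coli-expressed, 1 nM final) preincubated with compounds 15 min at room temperature, then 5'-biotin/3'-phosphotyrosine-FITC DNA substrate (15 nM final) added for 5 min. AlphaScreen beads (10 ug/ml final) added 10 min; cleavage lowers signal.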
IL-1B inflam inh: qHTS for Inhibitors of Inflammasome Signaling: IL-1-beta AlphaLISA Primary Screen; activity change, % at 57.5 µM; THP-1 LPS/ATP IL-1B secretion, AlphaLISA, 16 h; hits give low values; AID 743279, 2014; actives 4.7% (n = 360,000); in the data active = activity change below about -50%; inconclusive = mostly about -30% to -49%
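Secreted IL-1B measured by AlphaLISA bead assay after 16 h compound exposure of THP-1 cells; compounds (final up to 57.5 uM) added 1 h before LPS (250 ng/mL) and ATP (1.25 mM) stimulation; lower signal means less secretion.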
Six1-Eya2 inh: qHTS Assay for Inhibitors of the Six1/Eya2 Interaction; AID 651725, 2012; actives 0.56% (n = 360,000); activity change, % (concentration not given with the values); Homeobox protein SIX1 (Homo sapiens) + Protein phosphatase EYA2 (Homo sapiens), …; AlphaScreen GST-Six1/His-Eya2 binding, biochemical; hits give low values; in the data active = activity change below about -65%; inconclusive = mostly about -30% to -63%
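Compounds are tested against tagged Six1 and Eya2 proteins bridged by glutathione donor and nickel acceptor beads; after a one-hour incubation at 37 °C without light, AlphaScreen emission is recorded.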
* hit, by the source's call. Unless noted, calls come from the whole dose curve; as a rule, active = well fitted curve in the direction sought with a large enough effect; inconclusive = small, poorly fitted or top-dose-only effect, or another doubt; inactive = no such curve, though single readings can be large; an effect the other way counts as inactive or inconclusive. % is set by controls: 0 for no effect and ±100 for the full control effect.

How did O=C(NCCCN1CCN(c2ccccc2)CC1)c1sc2ncccc2c1-n1cccc1 do in these assays?
TDP1 cell noCPT: inconclusive; TDP1 cell CPT: inconclusive; TDP1 inh: 10%

What do the screens show for `COc1ccc(-c2noc(CN3CCCCC3)n2)cc1OC`?
TDP1 cell noCPT: -14%; TDP1 cell CPT: -7%; CtBP-E1A inh: -3; TDP1 inh: 5%; IL-1B inflam inh: 8; Six1-Eya2 inh: 1

Results for COc1ccccc1C(=O)NC(=O)COC(=O)C1CC2CCCC(C1)C2=O (stereo not drawn) ?
TDP1 cell noCPT: -9%; TDP1 cell CPT: -13%; CtBP-E1A inh: 9; TDP1 inh: 0%; IL-1B inflam inh: -7; Six1-Eya2 inh: 2

How did O=C(COc1ccc(S(=O)(=O)N2CCOCC2)cc1Cl)NCCCn1ccnc1 do in these assays?
TDP1 cell noCPT: -11%; TDP1 cell CPT: 2%; CtBP-E1A inh: 3; IL-1B inflam inh: 0; Six1-Eya2 inh: -6

What do the screens show for `NC(=O)c1ncc(C(F)(F)F)cc1Oc1cccc(C(F)(F)F)c1`?
TDP1 cell noCPT: inconclusive; TDP1 cell CPT: -2%; CtBP-E1A inh: 2; TDP1 inh: 3%; IL-1B inflam inh: 34; Six1-Eya2 inh: 2

How did COc1cccc(C(=O)N(Cc2ccco2)c2c(N)n(Cc3ccccc3)c(=O)[nH]c2=O)c1 do in these assays?
TDP1 cell noCPT: 3%; TDP1 cell CPT: 5%; TDP1 inh: 1%; IL-1B inflam inh: 14; Six1-Eya2 inh: 6

How did COc1cc(OC)cc(-c2c(-c3ccc(F)cc3)c3cc(-c4ccc5c(c4)OCCO5)ccc3n2C)c1 do in these assays?
TDP1 cell noCPT: inconclusive; TDP1 cell CPT: -28%; CtBP-E1A inh: -10; TDP1 inh: 1%; IL-1B inflam inh: 55; Six1-Eya2 inh: -14

How did O=C1c2ccc([N+](=O)[O-])cc2C(=O)N1CNc1ccccn1 do in these assays?
TDP1 cell noCPT: -22%; TDP1 cell CPT: 8%; CtBP-E1A inh: 4; TDP1 inh: -1%; IL-1B inflam inh: -4; Six1-Eya2 inh: 0

What do the screens show for `O=C(Nc1ccccc1Oc1cccnc1)C1CCCN(Cc2ccccc2O)C1` (stereo not drawn)?
TDP1 cell noCPT: 15µM*; TDP1 cell CPT: inconclusive; CtBP-E1A inh: 0; TDP1 inh: 4%; IL-1B inflam inh: -19; Six1-Eya2 inh: 15

What do the screens show for `COc1ccccc1Nc1nc(-c2cccnc2)cs1`?
TDP1 cell noCPT: inconclusive; TDP1 cell CPT: inconclusive; CtBP-E1A inh: -4; IL-1B inflam inh: -95*; Six1-Eya2 inh: 12

Results for COC(=O)c1cc2oc(C)cc2n1CC(=O)N1CCCc2ccccc21 ?
TDP1 cell noCPT: inconclusive; TDP1 cell CPT: inconclusive; CtBP-E1A inh: -16; TDP1 inh: 8%; IL-1B inflam inh: -25; Six1-Eya2 inh: inconclusive

Results for Cc1ccc(OCc2ccc(C(=O)N3CCOCC3)cc2)cc1C ?
TDP1 cell noCPT: 21µM*; TDP1 cell CPT: 16µM*; CtBP-E1A inh: 3; TDP1 inh: 7%; IL-1B inflam inh: -1; Six1-Eya2 inh: 3

How did C[C@@]12CCC=C[C@H]1[C@H](c1ccoc1)N(Cc1ccccc1)C2=O do in these assays?
TDP1 cell noCPT: -5%; TDP1 cell CPT: -8%; CtBP-E1A inh: -26; TDP1 inh: -2%; IL-1B inflam inh: -21; Six1-Eya2 inh: -8

How did CCCn1c2ccccc2c2cnn(CC(=O)NCCCN(Cc3ccccc3)C(C)C)c(=O)c21 do in these assays?
TDP1 cell noCPT: 21µM*; TDP1 cell CPT: inconclusive; TDP1 inh: -6%
